# Measurements taken from PubChem BioAssay AID493029 (Johns Hopkins Ion Channel Center, 2011).
# Among all 1,000 compounds or so, about 140 (14%) were called active. How the calls were made is not given here. The sample as a whole holds a higher share of actives than the screen did.
# Assay: thallium flux change in parental CHO cells, counter-screen for KCNQ2 inhibitor project (AID 493029);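 on activity change: 0% = vehicle negative controls with stimulus buffer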
# Settings: at 10 µM; active compounds read low
row,SMILES,activity change
1,O=C(NC(c1ccc(Cl)cc1)P(=O)(Oc1ccccc1)Oc1ccccc1)OCc1ccccc1 (configuration not stated),inactive
2,CN(C)CC1Oc2ccccc2OC1(O)c1ccccc1 (configuration not stated),-23% (active)
